The nature of experiment [1]: qHTS assay for small molecules that induce genotoxicity in human embryonic kidney cells expressing luciferase-tagged ATAD5 (AID 651632). Note: nearly all actives have a fitted effect of over 15% in size. The method in brief: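 Test compounds were delivered by pin tool onto HEK293T reporter cells (2,000/well) expressing ATAD5 fused to luciferase. After 16 hr at 37C, 5% CO2, Amplite was added for 30 min at room temperature and luminescence was measured.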
(In general: In qHTS, concentration-response curves come from the screen itself.)

A short description of experiment [2]: qHTS assay for small molecule agonists of the p53 signaling pathway - cell viability (AID 651633; calls by dose curve;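 note: p53RE-bla HCT reporter cells with a stable beta-lactamase p53 reporter; series mostly up to about 83 µM; nearly all actives have a fitted effect of over 30% in size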). The method in brief:
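Viability counter-read: CellTiter-Glo luminescence (30 min, room temperature) in the same p53RE-bla plates. These plates had been exposed to compounds for 16 h at 37 C.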

A short description of experiment [3]: qHTS assay for small molecules that induce genotoxicity in human embryonic kidney cells expressing luciferase-tagged ATAD5 - cell viability (AID 651634; calls by dose curve; note: nearly all actives have a fitted effect of over 25% in size; note: potency is the fitted concentration of half-maximal effect). The method in brief:
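Quantitative high-throughput format. HEK293T cells expressing ATAD5 fused to luciferase were plated at 2,000 cells/well and treated 15.5 hr with compound versus DMSO. Viability was determined by fluorescent live-cell protease substrate, 30 min at 37C.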

Experiment [4] in a line: qHTS assay for small molecule disruptors of the mitochondrial membrane potential - cell viability (AID 720634; calls by dose curve; note: nearly all actives have a fitted effect of over 20% in size; note: potency is the fitted concentration of half-maximal effect). The method in brief:
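Same-well counter-screen: following the MMP dye addition, CellTiter-Glo was added to 1 hr compound-treated HepG2 cells and luminescence read after 30 min at room temperature.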

Experiment [5] is described as follows: qHTS assay to test for compound auto fluorescence at 590 nm (red) in HepG2 cells (AID 720674). The method in brief:
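We screened compounds on adherent HepG2 cells, incubating them for an hour at 37 C in 5% CO2 before reading emission at 590 nm under 540 nm excitation; values reflect equivalence to Rose Bengal sodium fluorescence.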

Experiment [6] is described as follows: qHTS assay to test for compound auto fluorescence at 535 nm (green) in HepG2 cells (AID 720675).
The nature of experiment [7]: qHTS assay to test for compound auto fluorescence at 460 nm (blue) in HEK293 cells (AID 720678). The method in brief:
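Intrinsic compound fluorescence is recorded in live HEK293 cultures after overnight incubation at 37C, 5% CO2, using excitation 405 nm and emission 460 nm. Values are referenced to triamterene.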

Experiment [8] is described as follows: qHTS assay to test for compound auto fluorescence at 590 nm (red) in HEK293 cells (AID 720679). The method in brief:
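Red autofluorescence, HEK293 cells: 2,000 cells/well; attach 4-5 hr 37C; add 23 nL cpd or DMSO; incubate o/n 37C 5% CO2; read Ex540/Em590; Rose Bengal sodium reference.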

Experiment [9] can be described thus: qHTS assay for small molecule disruptors of the mitochondrial membrane potential (AID 720635). Note: potency is the fitted concentration of half-maximal effect. The method in brief: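 Mitochondrial membrane potential tracked with Mito-MPS dye, red aggregates (ex 540/em 590 nm) against green monomers (ex 490/em 535 nm). Compound treatment 1 hr at 37C, dye 30 min in HepG2.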

26 compounds from PubChem BioAssay (Tox21) can be followed below.

Unmarked numbers belong to inactive results. Inconclusive results are not listed. Calls of active or inactive are those of the source. Unless noted, calls come from the whole dose curve; as a rule, active = well fitted curve in the direction sought with a large enough effect in the repeat runs; inconclusive = weak or mixed curves; inactive = no such curve, though single readings can be large; an effect the other way counts as inactive or inconclusive.
% is set by controls: 0 for no effect and ±100 for the full control effect.

With `CC1(C)CC(O)CC(C)(C)N1[O]`, the Potency result in experiment [1], in experiment [2], in experiment [3], in [4] and in [7] was “inactive” in each case. Moreover, the compound was classed as inactive in [5], in experiment [6] and in experiment [8].
As for `O=C(OCCCCCOC(=O)c1ccccc1)c1ccccc1`, the Potency result in [1], in experiment [2], in experiment [3], in experiment [4] and in experiment [7] was “inactive” throughout. The outcome in experiment [5], in [6] and in [8] was inactive.
Turning to `CCOC(C)OCC`, the Potency entry in experiment [1], in experiment [2], in experiment [3], in experiment [4] and in [7] was “inactive” in each case. The outcome in [5] and in [8] was inactive.
Take `C1=COCCC1`: the Potency entry in [1], in experiment [2], in experiment [3], in experiment [4] and in [7] was “inactive” in each case. In addition, the compound was called inactive in [5], in [6] and in [8].
In the case of `Cc1c(-c2cccnc2)c2ccccc2n1CCCCC(=O)O`, the Potency result in [1], in [2], in experiment [4] and in [7] was “inactive” throughout. Moreover, the compound was classed as inactive in [5], in experiment [6] and in [8].
As for `COC(=O)Cc1cccc2ccccc12`, the Potency entry in experiment [1], in experiment [2], in experiment [3], in experiment [4] and in experiment [7] was “inactive” throughout. Moreover, the compound was called inactive in experiment [5], in experiment [6] and in [8].
On to `O=C(O)c1cc(C(=O)O)c(C(=O)O)cc1C(=O)O`, for which the Potency entry in [1], in experiment [2], in [3], in experiment [4] and in experiment [7] was “inactive” in each case. For the same compound, the result in experiment [5], in [6] and in experiment [8] was inactive.
With `CC(C(=O)O)c1ccc2c(c1)Cc1cccnc1O2` (centres undefined), the Potency result in [1], in experiment [2], in [4], in [9] and in experiment [7] was “inactive” each time. For the same compound, the compound was called inactive in [5], in [6] and in experiment [8].
On to `CC(C)Oc1ccccc1O`, for which the Potency result in experiment [1], in [2], in experiment [4], in experiment [9] and in [7] was “inactive” throughout. Moreover, the result in [5], in [6] and in experiment [8] was inactive.
Consider `CCOCCn1c(N2CCCN(C)CC2)nc2ccccc21`, for which the Potency result in experiment [1], in experiment [2], in experiment [4], in experiment [9] and in experiment [7] was “inactive” in each case. The compound was called inactive in experiment [5] and in [8].
For `C=CC(=O)NC(C)(C)C`, the Potency result in experiment [1], in [2], in [3], in experiment [4] and in experiment [7] was “inactive” each time. Moreover, the call in [5], in experiment [6] and in experiment [8] was inactive.
Take `CC(=O)OCC(=O)[C@@]1(O)CC[C@H]2[C@@H]3CCC4=CC(=O)C=C[C@]4(C)[C@@]3(F)[C@@H](O)C[C@@]21C`: the Potency result in experiment [1], in [2], in [3] and in experiment [4] was “inactive” throughout. Besides, in experiment [5], the fluorescence, relative to Rose Bengal is -0.399% [at 18.6 µM]. The fluorescence, % of fluorescein control in [6] is 0.0333% [at 18.6 µM]. Further, the fluorescence, % of triamterene in experiment [7] was 0.0056% [at 18.6 µM]. Moreover, the fluorescence, % of fluorescent control in experiment [8] is 0.478% [at 18.6 µM].
`Cc1c(Cl)cccc1[N+](=O)[O-]`: the Potency entry in [1], in experiment [2], in experiment [3], in [4] and in experiment [7] was “inactive” in each case. Besides, the call in experiment [5], in [6] and in experiment [8] was inactive.
Turning to `O=C1c2ccccc2C(=O)C1c1ccc2cc(S(=O)(=O)O)cc(S(=O)(=O)O)c2n1`, the Potency result in experiment [1], in experiment [2], in experiment [4] and in experiment [7] was “inactive” throughout. The Potency in experiment [3] is 52.5 µM (active). Besides, the call in experiment [5], in experiment [6] and in experiment [8] was inactive.
As for `C=Cc1ccc(C=C)cc1`, the Potency entry in [1], in [2], in [4], in [9] and in experiment [7] was “inactive” in each case. The outcome in [5], in [6] and in experiment [8] was inactive.
As for `CC(Cc1ccccc1)(NC(=O)CN)c1ccccc1` (centres undefined), the Potency result in [1], in experiment [2], in experiment [3], in [4] and in experiment [7] was “inactive” throughout. In addition, the compound was called inactive in [5], in experiment [6] and in experiment [8].
With `Clc1nc2ccccc2nc1Cl`, the Potency result in experiment [1], in experiment [2], in experiment [4] and in [7] was “inactive” throughout. For the same compound, the result in [5], in [6] and in experiment [8] was inactive.
`CCC1=C(C)CN(C(=O)NCCc2ccc(S(=O)(=O)NC(=O)NC3CCC(C)CC3)cc2)C1=O` (centres undefined): the Potency result in experiment [1], in experiment [2], in [3], in experiment [4] and in experiment [7] was “inactive” each time. Further, the compound was called inactive in [5], in experiment [6] and in [8].
In the case of `CCCc1nc(C)c2c(=O)[nH]c(-c3cc(S(=O)(=O)N4CCN(CC)CC4)ccc3OCC)nn12`, the Potency entry in experiment [1], in [3], in experiment [4], in experiment [9] and in [7] was “inactive” each time. Moreover, the outcome in experiment [5], in [6] and in experiment [8] was inactive.
In the case of `N#C[C@@H]1CC(F)(F)CN1C(=O)CNC1CC2CCC(C1)N2c1ncccn1` (some centres undefined), the Potency result in experiment [1], in experiment [3], in experiment [4] and in experiment [7] was “inactive” each time. Also, the call in experiment [5], in [6] and in [8] was inactive.
On to `CC(=O)c1ccc(Cl)c(Cl)c1Cl`, for which the Potency entry in experiment [1], in experiment [4] and in experiment [7] was “inactive” throughout. The compound was classed as inactive in experiment [5], in experiment [6] and in [8].
On to `CC(C(=O)O)c1ccc(/C=C2\CCCCC2=O)cc1` (centres undefined), for which the Potency result in experiment [2], in experiment [3], in experiment [4] and in experiment [7] was “inactive” in each case. The result in experiment [5], in experiment [6] and in experiment [8] was inactive.
As to `Clc1cccc(C(c2ccc3nc[nH]c3c2)n2ccnc2)c1` (centres undefined), the Potency result in experiment [1], in experiment [4] and in experiment [7] was “inactive” in each case. Also, the outcome in [5], in experiment [6] and in [8] was inactive.
Take `CCCN(C1CCN(C(=O)C2CCNCC2)CC1)[C@@H]1CCc2ccc(OC)cc2C1`: the Potency result in experiment [1], in [3], in experiment [4] and in experiment [7] was “inactive” each time. For the same compound, the compound was classed as inactive in experiment [5], in experiment [6] and in [8].
With `N#Cc1ccc(CC(=O)c2cccc(C(F)(F)F)c2)cc1`, the Potency result in [1], in experiment [3] and in [7] was “inactive” in each case. For the same compound, in [4], the Potency was 48.6 µM (active). Further, the compound was classed as inactive in experiment [5], in experiment [6] and in experiment [8].
`c1ccc(CN(Cc2ccccc2)Cc2ccccc2)cc1`: the Potency result in [1], in experiment [4] and in [7] was “inactive” in each case. The Potency in [9] is 30.6 µM (active). For the same compound, the compound was classed as inactive in experiment [5] and in [8].
